Screening results from PubChem BioAssay.
NPC1 prom act: qHTS Assay for NPC1 Promoter Activators; Huh7 NPC1 promoter luciferase reporter, 24 h; Potency, µM (titrated, usually from 9.22 µM), usual class: activators; 320,000 tested, 2.4% active; also: nearly all actives have a fitted effect of over 60% in size
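Compounds in DMSO were transferred onto Huh7 NPC1-luciferase reporter cells pre-incubated 2 h; after 24 h at 37 °C, Amplite reagent was dispensed and luminescence recorded 10 min later.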
Rab9 prom act: qHTS Assay for Rab9 Promoter Activators | Huh7 Rab9 promoter-luciferase reporter, luminescence, 24 h | Potency, µM (series often up to 9.22 µM), usual class: activators | 320,000 tested, 2.8% active | AID 485297, 2010; also: nearly all actives have a fitted effect of over 60% in size
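Luminescence from Amplite-detected luciferase (10 minutes, ambient) reports Rab9 promoter activation. Before that, stable Rab9-luciferase Huh7 cells (1500/well, reduced-serum OP-MEM I plus 10% FBS) were exposed to compound for 24 hours at 37C.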
ELG1 genotoxic: qHTS screen for small molecules that induce genotoxicity in human embryonic kidney (HEK293T) cells expressing luciferase-tagged ELG1. HEK293T ELG1-luciferase reporter, luminescence, 16 h. Potency, µM (titrated, usually from 46 µM), hits mostly activators. 330,000 tested, 1.3% active; also: nearly all actives have a fitted effect of over 60% in size
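HEK293T cells expressing luciferase-tagged ELG1 were exposed to compound or DMSO vehicle for 16 hr at 37 °C and 5% CO2. Luciferase activity was then measured with ONE-Glo after 30 min at room temperature.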
FLuc counter: qHTS profiling assay for firefly luciferase inhibitor/activator using purifed enzyme and Km concentrations of substrates (counterscreen for miR-21 project). Luciferin 4-monooxygenase (Photinus pyralis), P08659. Potency, µM (top dose mostly 57.5 µM), hits mostly inhibitors. purified FLuc, Km substrates, luminescence inhibition. 360,000 tested, 6.9% active. AID 588342, 2011; also: nearly all actives have a fitted effect of over 55% in size
Target sequence (P08659 whole entry, looked up): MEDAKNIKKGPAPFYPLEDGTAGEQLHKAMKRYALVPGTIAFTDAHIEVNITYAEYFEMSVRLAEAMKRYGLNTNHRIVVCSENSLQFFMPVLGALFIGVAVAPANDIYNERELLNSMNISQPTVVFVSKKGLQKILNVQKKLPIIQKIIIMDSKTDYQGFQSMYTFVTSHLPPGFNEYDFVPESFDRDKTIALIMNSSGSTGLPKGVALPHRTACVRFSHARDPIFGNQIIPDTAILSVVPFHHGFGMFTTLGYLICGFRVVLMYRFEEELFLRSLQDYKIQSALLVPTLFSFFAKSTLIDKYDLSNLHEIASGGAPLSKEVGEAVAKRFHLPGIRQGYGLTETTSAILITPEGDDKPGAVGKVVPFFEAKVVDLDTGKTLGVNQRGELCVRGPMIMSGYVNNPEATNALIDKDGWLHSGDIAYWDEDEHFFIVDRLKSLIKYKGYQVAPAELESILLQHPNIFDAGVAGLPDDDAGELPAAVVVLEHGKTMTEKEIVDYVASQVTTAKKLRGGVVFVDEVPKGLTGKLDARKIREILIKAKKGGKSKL
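Purified P. pyralis luciferase (10nM final) with 10uM D-luciferin and 10uM ATP (Km levels) in 50mM Tris acetate pH 7.5, 10mM Mg acetate, 0.01% Tween-20, 0.05% BSA; qHTS 6-point titration, ~60 µM downward; luminescence read.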
SMN2 splice up: qHTS Assay for Enhancers of SMN2 Splice Variant Expression; AID 1458, 2008; HEK293 SMN2-luciferase splicing reporter, luminescence, 30-36 h; Potency, µM (highest dose often 46.1 µM), hits mostly activators; 210,000 tested, 2.8% active; also: nearly all actives have a fitted effect of over 55% in size
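HEK293 cells carry an SMN2 […]–luciferase reporter in which exon 7 inclusion puts luciferase in frame. Cells were plated 10-12 h before compound addition, then incubated 30-36 h at 37C. ONE-Glo luminescence was read; sodium butyrate at 4.5 mM final served as control.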
Numbers stand for hits; – = inactive; ? = inconclusive; · = no result shown; [ ] = remark or other dose. An excerpt weighted towards active compounds, which were near 7.4% of everything screened. Calls follow the shape of the dose curve; as a rule, active = well fitted curve in the direction sought with a large enough effect; inconclusive = small, poorly fitted or top-dose-only effect, or another doubt; inactive = no such curve, though single readings can be large; an effect the other way counts as inactive or inconclusive.

SMILES	NPC1 prom act	Rab9 prom act	ELG1 genotoxic	FLuc counter	SMN2 splice up
CC1CCN(C(=O)CCc2nnc(-c3ccccc3)o2)CC1	?	?	?	15µM	·
Cc1cccc(C(=O)Oc2ccc(/C=N/O)cc2)c1	–	–	?	7.6µM	–
CCCC(=O)N1CCCC(c2nc(-c3cccc(OC)c3)no2)C1 (stereo not drawn)	3.5µM	1.4µM	?	9.5µM	11µM
COc1cccc(NC(=O)CCNC(=O)c2ccccc2Cl)c1	–	–	–	–	–
Cc1ccc(S(=O)(=O)Nc2nc3ccc(N)cc3s2)cc1	–	–	–	–	·
Cc1n[nH]c(=S)n(/N=C/c2cccs2)c1=O	–	–	–	–	·
Cc1cc(NC(=O)COC(=O)c2ccccc2S(=O)(=O)N(C)c2ccccc2)no1	–	–	–	–	6.3µM
O=C(OCc1nnc(-c2ccccc2)o1)C1CCN(C(=O)c2ccc(Cl)cc2)CC1	–	–	–	–	·
Cc1ccc2nc(SCC(=O)c3cc(C)n(C)c3C)[nH]c2c1	–	–	–	–	–
COC(=O)C1=C(C(=O)OC)[C@@H]2N(C)c3ccccc3[C@@]23C[C@@H](C(=O)OC)N(S(=O)(=O)c2ccc([N+](=O)[O-])cc2)C3=N1	·	·	·	·	–[9.22 µM]
CC1(C)CC(=O)c2sc(NC(=O)c3cccs3)nc2C1	?	0.5µM	?	0.76µM	2.2µM
O=C(c1cc(-c2ccc(O)cc2)on1)N1CCCCCC1	1.3µM	2.5µM	?	13µM	·
COc1ccc(-c2cc(C(=O)N3CCCCCC3)c3cc(C)ccc3n2)cc1	–	–	–	12µM	·
Cc1c(C(=O)Nc2cccnc2)oc2ccc(Br)cc12	?	3.2µM	18µM	2.7µM	·
O=C(O)c1ccc(NC(=S)NC(=O)c2ccc(-c3ccccc3)cc2)cc1	–	?	–	6µM	–
O=C(OCC(=O)N1CCOCC1)c1ccccc1OCc1ccccc1Cl	·	·	–	·	·
CC(NC(=O)C1=Cc2ccccc2OC1)c1ccccc1 (stereo not drawn)	·	·	·	–	·
Cc1csc(NC(=O)C2=NN(c3ccccc3)C(=O)CC2)n1	–	–	–	–	–
O=C(CN1C(=O)COc2ccc(S(=O)(=O)N3CCCCC3)cc21)NCc1ccc(Cl)cc1	?	–	–[9.26 µM]	–	·
CCN(CC(=O)Nc1c(F)cccc1F)C(=O)c1cc(-c2cccs2)nn1-c1ccccc1	–	–	–	–	·
CCCOc1ccc(/C=N/NC(=O)c2ccc(Cn3cc([N+](=O)[O-])cn3)o2)cc1	–	?	?	2.4µM	–
Cc1ccc(NC(=O)c2cc(C)n(-c3ccccc3)c2C)cc1	–	?	0.231µM	0.0536µM	–
O=C(Nc1cccc(-c2csc(Nc3cccc(C(F)(F)F)c3)n2)c1)c1ccccc1	–	–	–	?	·
O=[N+]([O-])c1ccc(/C=C/c2ccc3cccc([N+](=O)[O-])c3n2)cc1	–	–	–	–	–
CCc1ccc(OC)c(S(=O)(=O)NCc2cccs2)c1	–	–	–	–	·
SMILES	NPC1 prom act	Rab9 prom act	ELG1 genotoxic	FLuc counter	SMN2 splice up
COCn1c(-c2ccc(OC)c(OC)c2)nc2ccccc21	?	3.5µM	?	11µM	–
COc1cc(C(=O)Nc2ccc(OCc3cc(=O)n4cccc(C)c4n3)cc2)cc(OC)c1OC	·	·	·	–	·
O=C(NNC(=O)c1cc2ccccc2o1)c1ccncc1	·	·	–	·	·
Cc1cc(N2CCN(C(=O)c3ccco3)CC2)n2ncc(-c3ccccc3)c2n1	?	3.5µM	–	12µM	–
CCOC(=O)c1c(N)sc(-c2ccccc2)c1C	–	–	?	17µM	–
CCn1ncc(Cl)c1C(=O)Nc1ccc2c(c1)CCC2	–	–	?	?	·
O=S(=O)(Nc1ccccc1C(F)(F)F)c1ccc(-c2ccccn2)s1	–	–	–	–	·
CCCCSCCCNC(=O)CN1C(=O)COc2ccc(S(=O)(=O)N3CCC(C)CC3)cc21	·	·	·	–	–
CC(=O)Nc1ccc(N/C=C/C(=O)c2ccc(Cl)cc2)cc1	?	?	–	–	·
CCOc1cc2c(C#N)c(N3CCNCC3)nc(N)c2c(N)n1	–	–	–	–	?
O=C(Nc1nc(-c2ccccc2)cs1)C1c2ccccc2Oc2ccccc21	–	–	–	–	–
NC(=NCc1ccccc1)NC(=O)c1nc(Cl)c(N)nc1N	?	–	·	·	–
O=C(O)c1cccc(NS(=O)(=O)c2ccc(C3CCCCC3)cc2)c1	–	–	–	26.9µM	–
CCCn1c(C)cc(C(=O)COC(=O)c2ccc(Cl)c(S(=O)(=O)N3CCCC3)c2)c1C	–	–	–	2.4µM	–
N#C/C(=C\c1c[nH]c2ccccc12)C(=O)NC1CCCC1	–	–	–	15µM	·
Cc1ccccc1CSc1ccc(-c2ccc3c(c2)OCO3)nn1	–	?	?	7.6µM	·
CC(C)c1c(C(=O)N/N=C/c2ccc3c(c2)OCO3)nnn1-c1nonc1N	–	–	–	9.5µM	·
COc1ccc(-c2nc(C#N)c(N3CCc4ccccc4C3)o2)cc1OC	–	–	–	–	–
CCOC(=O)C1CCN(S(=O)(=O)c2cc(-c3onc(C)c3C)ccc2OC)CC1	·	·	·	–	·
CC(C)c1ccc(NC(=O)COC(=O)CSc2nnc(N)s2)cc1	–	–	–	15µM	–
O=C(Cn1cnc2c(oc3ccccc32)c1=O)c1ccccc1	2.5µM	?	?	15µM	?
O=C(Oc1ccc(/C=N/O)cc1)c1ccccc1Cl	–	–	–	9.5µM	–
CCCCOc1ccc(C(=O)NCCc2cccs2)cc1	3.98µM	1.78µM	?	7.57µM	12.6µM
Cc1ccc2nc(N3C(=O)C(O)=C(C(=O)c4ccco4)C3c3cccs3)sc2c1 (stereo not drawn)	–	–	–	17µM	–
Cn1c(=N)n(CC(=O)c2cccs2)c2ccccc21	–	–	?	10.7µM	?
SMILES	NPC1 prom act	Rab9 prom act	ELG1 genotoxic	FLuc counter	SMN2 splice up
C=CCn1cccc(C(=O)Nc2cc(OC)ccc2OC)c1=O	–	–	–	–	–
CC1(C)CC(=O)C2=C(C1)Nc1ccccc1N=C2	–	–	–	6.7µM	?
O=C(O)c1ccc(/C=N/Nc2ccc(Cl)nn2)cc1	–	–	–	–	·
O=C(COC(=O)c1cccs1)c1ccc2ccccc2c1	?	–	?	1.7µM	–
COc1ccc(C(=O)Nc2ccccc2C(=O)Nc2cccc(C)n2)cc1	?	–	–	5.4µM	·
CSc1nc2sc3c(c2c(=O)n1-c1ccc(C)cc1)CCCC3	·	·	·	–	–
CCC(=O)Nc1ccc(NC(=O)c2ccccc2)nc1	1.26µM	0.447µM	?	6.01µM	3.98µM
Cc1ccc2nc(-c3ccc(N)cc3)sc2c1	0.316µM	0.224µM	?	0.107µM	·
CC1Oc2ccccc2C=C1/C=N/Nc1ccc(C(=O)O)cc1 (stereo not drawn)	?	?	1.2µM	0.54µM	·
O=[N+]([O-])c1cc(/C=N\Nc2nccs2)ccc1O	–	–	–	17µM	?
Cc1c(Cl)cccc1NC(=O)C1COc2ccccc2O1 (stereo not drawn)	–	–	–	–	·
